Measured values reported in PubChem BioAssay AID449762 (Southern Research Specialized Biocontainment Screening …, 2010).
The whole screen tested about 330,000 compounds, of which about 1,900 (0.58%) were called active. Another 4% or so got no clear call; they are omitted. Not all results are given here. Results with a measured potency or affinity are listed apart. A number with no mark means an inactive call. No stated cut-off is given here; in the data, inconclusive means inhibition above about 70% without an active follow-up result; inactive means below that.

assay: M. tuberculosis growth inhibition, HTS (AID 449762);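 further: bacterial growth assessed after seven days of incubation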; details: M. tuberculosis H37Rv growth inhibition, 7H9 media; at 25 µM; hits give high values

Row | SMILES | inhibition [%]
1 | Cc1ccc(C(=O)c2coc3ccc(O)cc23)cc1 | 2.44
2 | C[C@@H](NC(=O)[C@@H]1Cc2ccccc2CN1)C(=O)Nc1ccc2c(c1)OCCO2 | 8.26
3 | Cc1[nH]c2ccc(OC(F)(F)F)cc2c1CCNCc1cccc([N+](=O)[O-])c1 | 62.9
4 | COc1ccc(CNCCc2c(C)[nH]c3ccc(OC(F)(F)F)cc23)c(OC)c1 | 35.2
5 | C(=NC12CN3CN(CN(C3)C1)C2)c1ccc2c(c1)OCO2 | -3.64
6 | COC(=O)C1=C(c2ccc(F)cc2OCc2ccccc2)C[C@@H]2CC[C@H]1N2C(=O)NCc1ccc(F)cc1 | -5.1
7 | CC(Sc1nc(-c2ccccc2)nc2c1COC(C)(C)C2)C(=O)N1CCOCC1 (centres undefined) | -20.2
8 | O=c1c2cnn(-c3ccccc3)c2nc(-c2cccs2)n1-c1ccc(Br)cc1 | 1.78
9 | O=c1oc(-c2cccs2)nc2ccccc12 | -3.68
10 | Cc1ccc(-n2c(C)cc(/C=N/NC(=O)c3ccc(CN4CCOCC4)cc3)c2C)cc1 | -0.81
11 | COc1cc(NC(=O)Cn2cnc(S(=O)(=O)N3CCOCC3)c2)cc(OC)c1OC | -1.58
12 | O=C1c2ccccc2-c2cccnc21 | -8.77
13 | O=C1C(O)=C(O)C(=O)c2ccccc21 | -1.99
14 | CCC1CCCCN1C(=S)NCc1ccccc1 (centres undefined) | -0.48
15 | CN(C)CCOc1cc(Cl)cc(Cl)c1 | 10
16 | Cc1nc2c(C(=O)N3CCN(c4ccccn4)CC3)cnn2c(C)c1Cc1cccc(Cl)c1 | 48.5
17 | O=C(NCc1cccnc1)/C(=C/c1ccc(-c2cccc(C(F)(F)F)c2)o1)NC(=O)c1ccccc1 | 11.6
18 | Cc1ccc(C(=O)N/C(=C\c2ccco2)C(=O)NCc2cccnc2)cc1 | -2.29
19 | CCOC(=O)N1CCN(C(=O)CSc2ccc(C(=O)OC)cc2[N+](=O)[O-])CC1 | -7.7
20 | Clc1ccccc1Cc1noc(CN2CCN(Cc3ccccn3)CC2)n1 | 2.36
21 | CC(C)(C)c1ccc(C(=O)NC2CCS(=O)(=O)C2)cc1 (centres undefined) | 1.38
22 | Cc1nn(-c2ccccc2)c(N)c1C(c1ccccc1)c1c(C)nn(-c2ccccc2)c1N | 5.62
23 | Cc1ccc(C(c2c(C)nn(-c3ccccc3)c2N)c2c(C)nn(-c3ccccc3)c2N)cc1 | 23.1

Row | SMILES | inhibition [%]
24 | COc1ccc(OC)c(C(=O)COC(=O)CNC(=O)c2ccccc2)c1 | -2.57
25 | O=C(Nc1ccccc1)N1CCCN(c2c(Cl)cncc2Cl)CC1 | 2.69
26 | O=C(CN1CCN(Cc2ccccc2)CC1)N/N=C/C=C/c1ccccc1[N+](=O)[O-] | 12
27 | O=C(CN1CCN(Cc2ccccc2Cl)CC1)N/N=C/C=C\c1ccccc1[N+](=O)[O-] | 3.7
28 | CCSc1nnc(NC(=O)c2nc3nc(C)cc(C)n3n2)s1 | -7.36
29 | Cc1ccccc1OCC(=O)OCC(=O)Nc1ccc2c(c1)OCCO2 | -7.86
30 | Cc1ccc2c(c1)c1ncnc(N3CCN(c4ccccc4)CC3)c1n2C | 0.15
31 | Cc1ccc2c(c1)c1ncnc(N3CCOCC3)c1n2C | -0.66
32 | CC(=O)Nc1ccc(-c2csc(Nc3ncccn3)n2)cc1 | 10.8
33 | Cc1c(C(=O)N2CCN(c3ccccn3)CC2)cccc1[N+](=O)[O-] | 3.8
34 | O=C(NNS(=O)(=O)c1ccccc1[N+](=O)[O-])c1ccc(O)cc1 | 13.9
35 | COC(=O)[C@]1(Cc2ccccc2)N[C@H](CN(C)C(=O)c2ccc(C)cc2)[C@@H]2C(=O)N(C)C(=O)[C@@H]21 | 2.73
36 | CCOc1ccccc1C1N=C(c2ccc(OC)cc2)CC(c2ccccc2O)N1 (centres undefined) | 13
37 | CCC1(C)N=C(c2ccc3c(c2)OCO3)CC(c2ccccc2O)N1 (centres undefined) | -5.31
38 | COc1cccc2cc(C(=O)N3CCCCC3C)c(=O)oc12 (centres undefined) | -7.25
39 | COC(=O)c1c(N)n(CCCN2CCOCC2)c2nc3ccccc3nc12 | 4.91
40 | COCCOC(=O)c1c(N)n(CCCN2CCOCC2)c2nc3ccccc3nc12 | 0.66
41 | Cc1[nH]c2ccccc2c1/C=N/NC(=O)CNC(=O)c1ccco1 | 1.49
42 | COCCn1c(=S)[nH]c2cc(C(=O)N3CCc4ccccc4C3)ccc2c1=O | 5.9
43 | CC[C@H](C)[C@H](NC(N)=O)C(=O)NCCc1ccc(Cl)cc1Cl | -2.03
44 | Clc1ccc(CNc2ccc3nnc(-c4ccccc4)n3n2)cc1 | -9.56
45 | Cc1ccc(CNc2ccc3nnc(-c4ccccc4)n3n2)cc1 | -2.25
46 | Cc1cc(C)n(CCOC(=O)C2C(C=C(Cl)Cl)C2(C)C)n1 (centres undefined) | 6.12

Row | SMILES | inhibition [%]
47 | CN(C)[C@@H]1C(=O)C(C(N)=O)=C(O)[C@@]2(O)C(=O)C3=C(O)c4c(O)cccc4[C@@](C)(O)[C@H]3C[C@@H]12 | 22.5
48 | CN(C)[C@@H]1C(=O)C(C(N)=O)=C(O)[C@@]2(O)C(=O)C3=C(O)c4c(O)cccc4[C@@](C)(O)[C@H]3[C@H](O)[C@@H]12 | 31.9
49 | C=C1c2cccc(O)c2C(O)=C2C(=O)[C@]3(O)C(O)=C(C(N)=O)C(=O)[C@@H](N(C)C)[C@@H]3[C@@H](O)[C@H]12 | 69.5
50 | CSC(=NC#N)N1CCN(c2c(C)cccc2C)CC1 | -2.97
51 | CC(C)CCNC(=O)C1CC(c2cccc(F)c2)=NO1 (centres undefined) | -4.76
52 | O=C(NC1CCCC1)C1CCCN1S(=O)(=O)c1cccc2cccnc12 (centres undefined) | -5.92
53 | CC1CCCC(NC(=O)C2CCN(C(=O)Nc3ccccc3)CC2)C1C (centres undefined) | -2.53
54 | CCC(C)[C@H](NC(=O)[C@H](Cc1ccccc1)n1c(=O)[nH]c2ccccc2c1=O)C(=O)N1CCC(C(=O)O)CC1 (some centres undefined) | -6.06
55 | CCOc1ccc(C(C)=O)cc1COC(=O)c1cnc(Cl)c(Cl)c1 | -3.39
56 | O=C(OCC(=O)N1CCCC1)c1cnc(Cl)c(Cl)c1 | 2.91
57 | CC(C)(Oc1ccc(Cl)cc1)C(=O)OCC(=O)N1CCCC1 | -3.13
58 | O=C(OCC(=O)N1CCOCC1)c1cnc(Cl)c(Cl)c1 | -0.51
59 | COc1ccc(N2CCN(C(=O)C(C)(C)Oc3ccc(Cl)cc3)CC2)cc1 | 2.08
60 | O=C(COC(=O)c1cnc(Cl)c(Cl)c1)c1ccc(F)cc1 | 2.14
61 | O=c1[nH]cc(S(=O)(=O)Nc2ccc3c(c2)OCO3)c(=O)[nH]1 | 7.53
62 | COc1ccc2nc(N3C(=O)C(O)=C(C(=O)c4ccco4)C3c3ccccc3OC)sc2c1 (centres undefined) | 0.62
63 | COc1cccc(C2CC(c3ccccc3OC)n3ncnc3N2)c1 (centres undefined) | -5.17
64 | CC(=O)N/C(=C\c1ccccc1)C(=O)NC(C)C(=O)O (centres undefined) | -2.83
65 | O=C(COC(=O)c1cc2ccccc2cc1O)Nc1cccnc1Cl | -17
66 | C=CCNC(=O)N1CCc2[nH]c3ccc(F)cc3c2C1 | -1.16
67 | CC(OC(=O)Cc1n[nH]c(=O)c2ccccc12)C(=O)Nc1ccc(F)cc1Cl (centres undefined) | -10.4
68 | Cn1c(C(=O)N(Cc2ccccc2)Cc2ccccn2)cc2sccc21 | -2.09
69 | Cc1cccc(C(=O)OCC(=O)Nc2ccccc2C(=O)NC2CC2)c1 | -11.3

Row | SMILES | inhibition [%]
70 | Cn1c(SCC(=O)c2ccc3c(c2)OCCO3)nnc1C(F)(F)F | -5.9
71 | O=C(/C=C/c1ccc[nH]1)c1ccc(F)cc1 | 2.02
72 | O=C(/C=C/c1c(F)cccc1Cl)c1ccc(O)cc1 | -0.9
73 | Cc1cc(C)n2c(Br)c(CSc3nc4ccccc4s3)nc2n1 | -0.87
74 | CC(NC(=O)CSC(=S)N1CCCC1)c1ccc(S(N)(=O)=O)cc1 (centres undefined) | -7.22
75 | Cc1cc(/C=N/NC(=O)c2cccs2)c(C)n1-c1ccccc1 | 3.6
76 | Cc1cc(/C=N/NC(=O)c2cccs2)c(C)n1-c1cnccn1 | 11.2
77 | Cc1ccc(C)c(OCC(=O)NNC(=O)CCN2CCN(c3ccccc3)CC2)c1 | 7.6
78 | COc1cccc(NC(=O)CSc2nnc(-c3cc(C)[nH]n3)n2N)c1 | 7.87
79 | CCc1cc2c(=O)c(-c3nc4ccccc4n3C)c(C)oc2c(CN2CCCCC2)c1O | -5.94
80 | CCc1cc2c(=O)c(-c3cnn(-c4ccccc4)c3)c(C(F)(F)F)oc2c(CN(C)C)c1O | 5.42
81 | CC1CN(C(=O)CCC(=O)N2CCN(c3cccc(C(F)(F)F)c3)CC2)c2ccccc2O1 (centres undefined) | 9.11
82 | COc1ccccc1NC(=O)N(Cc1ccccc1)C1=NCC(C)S1 (centres undefined) | 6.61
83 | OC(CNCC1CCCO1)COc1ccc(OCC(O)CNCC2CCCO2)cc1 (centres undefined) | 5.75
84 | CCOC(=O)c1c(C)n(C)c2ccc(OCC(O)CNCCc3ccccc3)cc12 (centres undefined) | 15.2
85 | COc1ccc(N2CCN(C(=O)c3sc4ncn(CC(=O)N5CCCCC5C)c(=O)c4c3C)CC2)cc1 (centres undefined) | -4.52
86 | O=C(CSc1nc(-c2ccc(F)cc2)cs1)NCC1CCCO1 (centres undefined) | -0.07
87 | O=C(CSc1nn(-c2ccc(Cl)cc2)c(=S)s1)NCC1CCCO1 (centres undefined) | 69.3
88 | CCCCCCCCCCSc1n[nH]c(NC(C)=O)n1 | 4.39
89 | COc1ccc(OC)c(-c2csc(NC(=O)COC(=O)C3(C)CC3(Cl)Cl)n2)c1 (centres undefined) | 8.7
